Consider five compounds from PubChem BioAssay.

Records with an inconclusive call do not appear. Active and inactive are the calls of the source. Unless noted, no stated cut-off is given here; in the data, active means response above about 15%; inactive means the rest.

Test [1] is described as follows: yeast TOR pathway RPL19A-GFP modulators, primary screen, cell-based, S. cerevisiae, multiplex flow cytometry (AID 1862; in the data active means percent of DMSO control GFP below about 86%;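 further: lower values mimic rapamycin by blocking the RPL19A rise seen in DMSO cells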). As to conditions: S. cerevisiae RPL19A-GFP strain, flow cytometry fluorescence, 3 h; at 10 µM; stronger effect = lower value. (In flow cytometry, cells or beads pass a laser one at a time.)
Test [2] is described as follows: modulators of MEP2-GFP levels in yeast, primary screen, S. cerevisiae, multiplex flow cytometry (AID 1867;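 active means GFP response, as percent of the DMSO control, above the screen-wide mean plus 3 SD, about 139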;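 further: median GFP channel fluorescence of barcode-gated MEP2-GFP cells measured by flow cytometry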). The conditions noted are these: S. cerevisiae MEP2-GFP strain, 3 h, at 10 µM, stronger effect = higher value, 100% means same as DMSO wells.
A short description of test [3]: modulators of CIT2-GFP expression in yeast, primary screen, S. cerevisiae, GFP fusion, multiplex flow cytometry (AID 1870;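 active means percent response above a set limit, the screen-wide mean plus 3 SD, cut at about 130% in these data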;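 further: barcoded CIT2-GFP strain pooled with four other GFP strains with rapamycin as positive control; median GFP fluorescence per well over plate mean of DMSO wells so 100% = DMSO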). As to conditions: 3 h, at 10 µM, stronger effect = higher value.
Test [4] can be described thus: modulators of LAP4-GFP expression in yeast, primary screen, S. cerevisiae, multiplex flow cytometry (AID 1873;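 active means GFP signal, as percent of the solvent control, above the screen mean plus 3 SD, about 149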). The conditions noted are these: 3 h, at 10 µM, stronger effect = higher value.
The nature of test [5]: modulators of AGP1-GFP expression in yeast TOR pathway, primary screen, cell-based, multiplex flow cytometry, S. cerevisiae (AID 1887;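 active means GFP signal above the screen-wide mean plus 3 SD, that is over about 124.5% of the solvent control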;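 further: AGP1-GFP fusion strain of S. cerevisiae within a five-strain barcoded multiplex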). The conditions noted are these: 3 h, at 10 µM, stronger effect = higher value.
Test [6] in a line: inhibitors of CD8+ T cell-vesicle binding, pilot screen, LFA-1/ICAM-1 modulator project, MLPCN validation set, flow cytometry (AID 2523;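 active means response below a set limit, under 55% cells CD8-positive and vesicle-bound, and CD8 cells' 90th-percentile brightness under 279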;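 on vesicle binding response: mean PE anti-B7-1 fluorescence of CD8+ cells relative to row control; 100% = QL9-loaded vesicles with DMSO vehicle in the same plate row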). As to conditions: 2C mouse CD8+ T cells, at 7 µM, stronger effect = lower value; double positive events: measured here: CD8+/vesicle+ event percentage.
The target of test [7] is Integrin beta-1 (Homo sapiens) + Integrin alpha-4 (Homo sapiens) (UniProt P13612+P05556). The test can be described thus: inhibition of HUTS-21 binding to VLA-4, pilot screen, VLA-4 allosteric modulator project, U937 cells, HUTS-21 mAb, flow cytometry, validation set (AID 2674;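 active means inhibition above 50%, about 3 SD of the validation set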;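 further: antibody binding induced by the VLA-4 ligand LDV present at three times its Kd; 0% = LDV ligand with antibody and no compound and 100% = antibody without LDV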). As to conditions: HUTS-21 LIBS mAb binding, at 6.7 µM, stronger effect = higher value, binding induced by LDV ligand.
Chain of Integrin beta-1 (Homo sapiens) + Integrin alpha-4 (Homo sapiens) (P05556 whole entry, looked up): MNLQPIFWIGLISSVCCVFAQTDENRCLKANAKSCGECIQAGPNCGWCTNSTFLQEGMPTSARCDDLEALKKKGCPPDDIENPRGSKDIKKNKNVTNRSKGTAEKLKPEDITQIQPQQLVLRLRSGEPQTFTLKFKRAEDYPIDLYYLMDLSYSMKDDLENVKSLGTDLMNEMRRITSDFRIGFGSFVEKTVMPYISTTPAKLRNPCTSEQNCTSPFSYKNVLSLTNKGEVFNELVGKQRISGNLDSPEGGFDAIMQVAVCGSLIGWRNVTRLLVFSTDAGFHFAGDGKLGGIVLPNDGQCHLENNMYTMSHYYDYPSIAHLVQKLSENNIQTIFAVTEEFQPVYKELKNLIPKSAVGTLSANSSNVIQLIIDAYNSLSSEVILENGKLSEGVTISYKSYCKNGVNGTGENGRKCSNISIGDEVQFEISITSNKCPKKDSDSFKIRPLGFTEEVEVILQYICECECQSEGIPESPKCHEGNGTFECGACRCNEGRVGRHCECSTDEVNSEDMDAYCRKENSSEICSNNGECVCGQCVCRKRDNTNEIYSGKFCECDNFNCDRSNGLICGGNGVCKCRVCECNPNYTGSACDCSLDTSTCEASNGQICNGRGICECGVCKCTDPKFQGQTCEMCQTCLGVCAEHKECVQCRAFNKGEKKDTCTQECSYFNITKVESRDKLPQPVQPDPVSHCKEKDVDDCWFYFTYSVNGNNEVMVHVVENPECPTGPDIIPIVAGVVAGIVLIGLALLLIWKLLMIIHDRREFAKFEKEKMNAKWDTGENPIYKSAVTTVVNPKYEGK
Chain of Integrin beta-1 (Homo sapiens) + Integrin alpha-4 (Homo sapiens) (P13612 whole entry, looked up): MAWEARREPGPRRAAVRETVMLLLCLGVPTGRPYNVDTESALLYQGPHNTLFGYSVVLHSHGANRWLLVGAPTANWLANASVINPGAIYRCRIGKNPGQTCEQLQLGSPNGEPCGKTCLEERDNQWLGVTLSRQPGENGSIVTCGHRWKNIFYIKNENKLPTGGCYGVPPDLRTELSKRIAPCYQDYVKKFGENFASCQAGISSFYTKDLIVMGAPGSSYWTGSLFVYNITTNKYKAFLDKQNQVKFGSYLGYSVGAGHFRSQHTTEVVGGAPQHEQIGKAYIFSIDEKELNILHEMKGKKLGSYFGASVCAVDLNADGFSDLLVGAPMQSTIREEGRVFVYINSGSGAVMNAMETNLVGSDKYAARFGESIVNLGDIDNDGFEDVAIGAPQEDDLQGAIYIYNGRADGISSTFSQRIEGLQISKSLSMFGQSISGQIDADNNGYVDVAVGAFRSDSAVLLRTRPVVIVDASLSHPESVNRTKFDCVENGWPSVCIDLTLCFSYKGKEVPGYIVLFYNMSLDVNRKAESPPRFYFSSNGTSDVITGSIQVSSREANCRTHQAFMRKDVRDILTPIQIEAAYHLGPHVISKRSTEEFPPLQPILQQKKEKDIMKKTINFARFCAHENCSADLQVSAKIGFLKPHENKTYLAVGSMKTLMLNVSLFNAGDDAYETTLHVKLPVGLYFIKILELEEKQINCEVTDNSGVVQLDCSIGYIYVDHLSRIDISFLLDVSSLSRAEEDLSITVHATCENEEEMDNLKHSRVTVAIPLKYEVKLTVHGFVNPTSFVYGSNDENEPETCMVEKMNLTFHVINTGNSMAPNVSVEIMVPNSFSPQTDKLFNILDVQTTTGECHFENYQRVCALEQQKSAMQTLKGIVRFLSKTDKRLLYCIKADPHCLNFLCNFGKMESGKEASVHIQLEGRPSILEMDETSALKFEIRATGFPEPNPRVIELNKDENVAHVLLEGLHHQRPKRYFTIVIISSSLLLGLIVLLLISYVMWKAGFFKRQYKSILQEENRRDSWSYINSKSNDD

Test [8] can be described thus: superoxide lowering in aged yeast cells, pilot screen, validation compound set (AID 2706;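 active means superoxide response below 65% of plate, a cut near 3 SD across the whole screen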;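 further: yeast exposed to compound for one week at 30 degrees C before staining; 100% = mean of all compound wells on the same plate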). As to conditions: S. cerevisiae aging, superoxide DHE fluorescence; at 10 µM; stronger effect = lower value.
Test [9] deals with Beta-adrenergic receptor kinase 1 (Homo sapiens) (UniProt P25098). As to the kind of experiment: GRK2 binders displacing RNA aptamer, biochemical, validation, human GRK2, bead flow cytometry (AID 488806;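 active means aptamer binding inhibition above 30%, about 3 SD of noise from non-fluorescent compounds; inactive means inhibition at or below 30%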). The conditions noted are these: bead-bound GRK2, FAM-aptamer displacement, at 10 µM, stronger effect = higher value.
Chain of Beta-adrenergic receptor kinase 1 (Homo sapiens) (P25098 whole entry, looked up): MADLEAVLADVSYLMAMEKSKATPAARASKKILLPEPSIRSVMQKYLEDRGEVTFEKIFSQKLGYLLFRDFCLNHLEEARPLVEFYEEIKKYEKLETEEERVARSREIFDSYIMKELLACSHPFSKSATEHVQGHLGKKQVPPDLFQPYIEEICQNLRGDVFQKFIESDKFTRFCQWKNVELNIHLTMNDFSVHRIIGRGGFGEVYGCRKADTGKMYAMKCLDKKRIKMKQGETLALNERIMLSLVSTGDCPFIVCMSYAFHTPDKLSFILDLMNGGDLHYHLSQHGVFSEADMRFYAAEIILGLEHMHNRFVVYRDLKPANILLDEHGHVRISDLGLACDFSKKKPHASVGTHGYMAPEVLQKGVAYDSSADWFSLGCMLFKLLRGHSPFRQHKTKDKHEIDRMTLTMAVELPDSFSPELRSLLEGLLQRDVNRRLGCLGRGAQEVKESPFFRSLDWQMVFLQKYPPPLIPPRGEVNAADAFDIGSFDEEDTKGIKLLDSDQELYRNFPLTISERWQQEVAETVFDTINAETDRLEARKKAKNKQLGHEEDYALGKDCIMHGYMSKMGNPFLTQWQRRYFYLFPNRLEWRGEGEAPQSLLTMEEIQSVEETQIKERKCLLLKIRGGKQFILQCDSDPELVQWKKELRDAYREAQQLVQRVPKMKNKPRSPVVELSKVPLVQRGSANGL
Test [10] has as its target Beta-2 adrenergic receptor (Homo sapiens) (UniProt P07550). As to the kind of experiment: beta2AR agonists driving receptor internalization, pilot screen, cell-based, FAP fluorogen, flow cytometry, validation set (AID 504459;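 active means percent response above 42, roughly 3 SD of non-fluorescent test compounds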;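 further: agonist-driven loss of surface beta2AR via internalization measured by FAP dye flow cytometry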). As to conditions: Am2.2-beta2AR cells, FAP surface receptor flow cytometry; at 10 µM; stronger effect = higher value.
For test [11], the target named is AP-2 complex subunit beta (Homo sapiens) (UniProt P63010). As to the kind of experiment: inhibitors of arrestin peptide binding to AP2, pilot screen, biochemical, validation set, GST-AP2 beads, flow cytometry (AID 504541;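 active means inhibition above 54%, about 3 SD of non-fluorescent compounds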;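 further: AP2 carries R879A mutation and is captured from E. coli lysate; bead-bound FITC arrestin peptide fluorescence measuring arrestin peptide binding to AP2; 0% = DMSO wells and 100% = excess unlabeled arrestin peptide control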). As to conditions: FITC arrestin peptide, at 10 µM, stronger effect = higher value, AP2 beta2 appendage fragment, R879A mutant.
Chain of AP-2 complex subunit beta (Homo sapiens) (P63010 whole entry, looked up, the tested form may be a part, one chain of several): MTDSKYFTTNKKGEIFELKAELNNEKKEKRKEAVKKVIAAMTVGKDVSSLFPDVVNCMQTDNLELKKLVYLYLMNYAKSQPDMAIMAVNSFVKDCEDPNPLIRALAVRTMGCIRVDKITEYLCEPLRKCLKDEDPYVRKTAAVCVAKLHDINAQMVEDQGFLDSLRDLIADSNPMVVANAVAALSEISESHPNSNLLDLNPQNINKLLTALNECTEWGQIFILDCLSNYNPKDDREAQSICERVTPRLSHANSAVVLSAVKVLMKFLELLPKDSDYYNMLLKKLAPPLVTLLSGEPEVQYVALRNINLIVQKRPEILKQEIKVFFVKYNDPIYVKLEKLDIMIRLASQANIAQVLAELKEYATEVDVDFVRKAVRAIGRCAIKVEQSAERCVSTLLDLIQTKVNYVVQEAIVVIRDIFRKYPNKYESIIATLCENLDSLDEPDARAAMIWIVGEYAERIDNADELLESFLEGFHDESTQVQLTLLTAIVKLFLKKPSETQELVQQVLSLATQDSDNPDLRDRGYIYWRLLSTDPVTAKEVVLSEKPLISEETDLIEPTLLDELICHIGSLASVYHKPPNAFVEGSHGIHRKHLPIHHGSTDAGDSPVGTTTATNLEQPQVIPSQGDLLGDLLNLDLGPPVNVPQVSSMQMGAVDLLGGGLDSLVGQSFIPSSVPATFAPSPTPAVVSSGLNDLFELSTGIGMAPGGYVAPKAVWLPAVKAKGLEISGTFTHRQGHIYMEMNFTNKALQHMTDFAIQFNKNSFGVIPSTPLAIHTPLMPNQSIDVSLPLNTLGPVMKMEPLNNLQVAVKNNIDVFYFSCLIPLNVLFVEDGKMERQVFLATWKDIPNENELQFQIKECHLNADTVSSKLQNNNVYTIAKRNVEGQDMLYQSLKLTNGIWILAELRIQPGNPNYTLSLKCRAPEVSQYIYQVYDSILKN
Test [12] in a line: yeast V-ATPase proton transport modulators, S. cerevisiae, pHLuorin, HTS validation (AID 504600).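 Further: plate controls were DMSO for no effect and reference compound for full effect.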 As to conditions: S. cerevisiae pHLuorin cytosolic pH, at 10 µM, stronger effect = higher value.
For test [13], the system named is anti-desmoglein-3 scFv antibody binding to human DSG3. The test can be described thus: inhibitors of anti-DSG3 scFv binding to DSG3, pilot screen, biochemical, validation compound set, bead-based, flow cytometry (AID 588368;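 active means binding below the plate cutoff, the plate median minus 3 SD, with a reading above zero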;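 further: signal is the median channel fluorescence of bead-bound GFP antibody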). As to conditions: Protein G beads, DSG3-Fc, scFv-GFP binding, at 10 µM, stronger effect = lower value.
Test [14] in a line: inhibitors of fungal efflux pumps CDR1, CDR2, MDR1, pilot screen, validation compound set, multiplex, phenotypic (AID 588506;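 active means efflux inhibition above 0.42, the validation set average plus 4 SD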;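 further: Nile Red retained in cells so higher fluorescence means more efflux inhibition; 0 = negative control wells and 1 = enniatin B 25 µM full block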). The conditions noted are these: S. cerevisiae pump-expressing triplex, Nile Red efflux flow cytometry; at 10 µM; stronger effect = higher value; the pumps come from Candida albicans.
The target of test [15] is ATP-binding cassette sub-family B member 6 (Homo sapiens) (UniProt Q9NP58). As to the kind of experiment: ABCB6 transporter inhibitors, pilot screen, K562-ABCB6 cells, flow cytometry, validation set (AID 588550;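 active means inhibition above the screen-wide mean plus 3 SD, about 51%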;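 further: 0% = DMSO wells and 100% = benzethonium chloride 70 µM positive control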). As to conditions: K562-ABCB6 porphyrin accumulation, 1 h, at 10 µM, stronger effect = higher value.
Chain of ATP-binding cassette sub-family B member 6 (Homo sapiens) (Q9NP58 whole entry, looked up): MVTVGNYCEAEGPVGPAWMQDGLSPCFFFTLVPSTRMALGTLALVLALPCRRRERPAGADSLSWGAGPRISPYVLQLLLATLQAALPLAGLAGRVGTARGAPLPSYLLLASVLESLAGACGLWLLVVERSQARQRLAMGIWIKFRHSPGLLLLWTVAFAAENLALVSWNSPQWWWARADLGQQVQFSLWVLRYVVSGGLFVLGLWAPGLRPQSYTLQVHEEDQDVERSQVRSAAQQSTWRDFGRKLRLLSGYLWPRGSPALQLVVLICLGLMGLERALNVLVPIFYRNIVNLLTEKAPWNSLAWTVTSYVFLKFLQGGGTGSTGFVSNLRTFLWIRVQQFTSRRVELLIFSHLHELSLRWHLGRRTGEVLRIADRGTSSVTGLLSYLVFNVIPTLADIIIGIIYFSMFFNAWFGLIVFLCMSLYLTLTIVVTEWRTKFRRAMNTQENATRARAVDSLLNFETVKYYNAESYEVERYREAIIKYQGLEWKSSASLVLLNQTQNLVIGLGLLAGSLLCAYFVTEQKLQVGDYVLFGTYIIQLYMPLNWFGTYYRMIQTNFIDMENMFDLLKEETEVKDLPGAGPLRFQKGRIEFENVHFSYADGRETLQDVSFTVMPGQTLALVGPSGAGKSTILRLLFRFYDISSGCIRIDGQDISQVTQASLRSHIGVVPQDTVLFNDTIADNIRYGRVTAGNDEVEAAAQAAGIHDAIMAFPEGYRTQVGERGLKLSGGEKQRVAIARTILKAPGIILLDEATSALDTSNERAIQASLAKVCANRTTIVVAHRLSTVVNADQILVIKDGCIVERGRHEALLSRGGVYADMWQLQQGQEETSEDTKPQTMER
The nature of test [16]: promoters of myeloid differentiation in arrested cells, primary screen, cell-based, GFP/MAC1 double positive, flow cytometry, validation set (AID 588685;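 active means differentiation response of at least 50%, scaled between solvent and reference control, from cells with both markers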;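 further: compound exposure lasts four days before antibody staining and flow analysis; 0% = DMSO wells and 100% = 5 µM fulvestrant positive control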). As to conditions: ER-HoxA9 marrow cells, stronger effect = higher value, normalized: vehicle 0, fulvestrant 100.

Chain of Beta-2 adrenergic receptor (Homo sapiens) (P07550 whole entry, looked up): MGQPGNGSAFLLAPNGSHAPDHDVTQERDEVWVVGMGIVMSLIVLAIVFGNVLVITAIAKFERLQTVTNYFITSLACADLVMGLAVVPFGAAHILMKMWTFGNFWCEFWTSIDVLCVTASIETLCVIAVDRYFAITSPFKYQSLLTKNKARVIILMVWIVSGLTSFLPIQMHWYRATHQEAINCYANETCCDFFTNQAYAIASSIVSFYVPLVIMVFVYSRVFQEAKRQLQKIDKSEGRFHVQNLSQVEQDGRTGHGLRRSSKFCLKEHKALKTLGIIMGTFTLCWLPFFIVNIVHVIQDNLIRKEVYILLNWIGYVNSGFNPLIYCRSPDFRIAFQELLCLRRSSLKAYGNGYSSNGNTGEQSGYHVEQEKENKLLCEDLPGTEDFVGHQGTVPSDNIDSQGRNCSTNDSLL

For orientation: inhibition means the drop in the measured response relative to a control, in per cent. As for `Cc1ccnc2c1NC(=O)c1cccnc1N2C1CC1`, the percent of DMSO control GFP in test [1] is 102% (inactive). In addition, the GFP response vs DMSO in test [2] is 98.3% (inactive); in test [4], 98% (inactive). In test [3], the percent response of DMSO control was 115% (inactive). Besides, the GFP response, % of DMSO in test [5] was 99.4% (inactive). This compound also showed a double positive events in test [6] of 66.5%. In addition, the vesicle binding response in test [6] was 295% (inactive). Moreover, the results for the inhibition in [7], in [11] and in test [15] were 2.66% (inactive), -5.17% (inactive) and 2% (inactive), respectively. For the same compound, the superoxide response (% of plate) in test [8] is 108% (inactive). The aptamer binding inhibition in test [9] was 4% (inactive). The response in test [10] is -1.22% (inactive); in test [12], 0.42% (inactive). Also, the binding (% of control) in [13] is 99.2% (inactive). Moreover, the efflux inhibition (fraction of control) in test [14] was -0.17 (inactive). The differentiation response in [16] is 2.2% (inactive).
For `CC(C)OC(=O)C1C(=O)CC(C)(O)C(C(=O)OC(C)C)C1c1cccc(O)c1` (stereo not given), in test [1], the percent of DMSO control GFP was 105% (inactive). For the same compound, the GFP response vs DMSO in [2] is 99.7% (inactive); in test [4], 101% (inactive). Also, the percent response of DMSO control in test [3] is 105% (inactive). Further, in test [5], the GFP response, % of DMSO was 114% (inactive). For the same compound, in [6], the double positive events is 55.9%. Moreover, the vesicle binding response in test [6] was 278% (inactive). The inhibition is -18.5% (inactive) in [7], 29.4% (inactive) in test [11] and -13% (inactive) in [15]. In addition, in test [8], the superoxide response (% of plate) was 85.3% (inactive). Also, the aptamer binding inhibition in test [9] was -5% (inactive). The response in [10] is 6.25% (inactive); in [12], -3.54% (inactive). Also, the binding (% of control) in [13] is 99.8% (inactive). Besides, the efflux inhibition (fraction of control) in [14] was -0.22 (inactive). For the same compound, the differentiation response in [16] was -11.9% (inactive).
As to `CN(C)CCC(c1ccc(Cl)cc1)c1ccccn1` (stereo not given), in test [1], the percent of DMSO control GFP was 99% (inactive). In addition, the values for the GFP response vs DMSO in test [2] and in test [4] were 120% (inactive) and 78.7% (inactive), respectively. In addition, the percent response of DMSO control in [3] is 108% (inactive). In addition, in test [5], the GFP response, % of DMSO was 87.5% (inactive). Also, in test [6], the double positive events amounted to 56.3%. In [6], the vesicle binding response is 215% (inactive). Further, the values for the inhibition in [7], in [11] and in test [15] were -7.12% (inactive), 4.35% (inactive) and 7% (inactive), respectively. For the same compound, the superoxide response (% of plate) in [8] is 94% (inactive). The aptamer binding inhibition in [9] was -7% (inactive). For the same compound, the response in test [10] is -9.09% (inactive); in test [12], 18.1% (active). For the same compound, the binding (% of control) in [13] was 107% (inactive). Besides, in test [14], the efflux inhibition (fraction of control) is 0.05 (inactive). Further, the differentiation response in test [16] is 37.7% (inactive).
Consider `Nc1nc(Cl)nc2c1ncn2[C@H]1C[C@H](O)[C@@H](CO)O1`, for which the percent of DMSO control GFP in [1] is 99.2% (inactive). The GFP response vs DMSO in [2] was 102% (inactive); in [4], 104% (inactive). Further, the percent response of DMSO control in test [3] is 106% (inactive). Besides, the GFP response, % of DMSO in test [5] was 114% (inactive). The compound further returned a double positive events in test [6] of 63.3%. In test [6], the vesicle binding response was 225% (inactive). Besides, the inhibition in test [7] was 0.59% (inactive); in [11], 27.9% (inactive); in [15], -1% (inactive). Also, the superoxide response (% of plate) in test [8] was 86.7% (inactive). Also, in test [9], the aptamer binding inhibition is 7% (inactive). Further, the figures for the response in test [10] and in test [12] were -24.5% (inactive) and 2.75% (inactive), respectively. In addition, the binding (% of control) in test [13] is 103% (inactive). For the same compound, the efflux inhibition (fraction of control) in test [14] was 0 (inactive). Also, the differentiation response in [16] is -9.91% (inactive).
For `COc1ccc(-n2cc(CNCc3cccnc3)c(-c3cccc(F)c3)n2)cc1`, the percent of DMSO control GFP in [1] was 105% (inactive). The values for the GFP response vs DMSO in test [2] and in [4] were 97.2% (inactive) and 110% (inactive), respectively. Further, in test [3], the percent response of DMSO control was 115% (inactive). Further, in test [5], the GFP response, % of DMSO was 99.1% (inactive). In [6], this compound gave a double positive events of 64.8%. The vesicle binding response in [6] is 314% (inactive). Also, the figures for the inhibition in [7], in test [11] and in test [15] were -4.6% (inactive), -5.67% (inactive) and 20% (inactive), respectively. Moreover, the superoxide response (% of plate) in test [8] is 89.3% (inactive). Besides, the aptamer binding inhibition in [9] was 0% (inactive). Further, the response was -13.2% (inactive) in test [10] and -0.1% (inactive) in test [12]. For the same compound, in [13], the binding (% of control) was 104% (inactive). For the same compound, the efflux inhibition (fraction of control) in test [14] was -0.26 (inactive). In addition, the differentiation response in test [16] is 4.15% (inactive).
